# Assay results reported in the supplement of paper PMC10646978.
# ± gives the standard deviation.
# How the values were obtained:
# Settings in all cases: modulator concentration 10 µM
# [1] = test system: RAW-Dual (murine macrophage reporter line); test: NF-kB reporter (SEAP) activity fold change vs agonist alone; higher = enhanced NF-kB activity
# Outline: (§1)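 Overnight stimulation with a PRR agonist followed pre-incubation for 1 hour at 37 °C with compound at 10 μM final. This was done in RAW-Dual murine macrophage reporter cells seeded at 50 000 per well in 384-well plates. NF-κB (SEAP, QUANTI-Blue absorbance at 620 nm) and IRF (Lucia luciferase, QUANTI-Luc luminescence) were read from the supernatant. Each reporter's fold change relative to the mean agonist-only control on the same plate was averaged over replicate plates.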
# [2] = test system: RAW-Dual (murine macrophage reporter line); test: IRF reporter (Lucia luciferase) activity fold change vs agonist alone; higher = enhanced IRF activity
# Outline: as §1
# [3] = test system: RAW-Dual (murine macrophage reporter line); test: viability score (confluency relative to resting cells, overnight) (fraction); higher = more viable, active = viable (0.7 or more)
# Outline: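 A compound met the cutoff when both of two confluency masks exceeded 70% of resting cells. Those masks were made with IncuCyte software from IncuCyte images of RAW-Dual macrophages treated overnight at 10 μM final. This is the basis of the viability score, which is confluency relative to resting cells.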
# [4] = agonist: CpG ODN 1826 0.5 ug/mL
SMILES,"NF-kB reporter [1, 4]",NF-kB reporter ([1]; agonist: LPS 0.1 ug/mL),NF-kB reporter ([1]; agonist: MPLA […]),IRF reporter ([2]; agonist: 3'3'-cGAMP 10 ug/mL),IRF reporter ([2]; agonist: LPS 0.1 ug/mL),IRF reporter ([2]; agonist: MPLA […]),viability score [3]
Nc1nc(=O)[nH]cc1F,0.84 ± 0.12,1.07 ± 0.085,1.08 ± 0.11,1.02 ± 0.049,1.23 ± 0.071,1.33 ± 0.11,1.01 (active)
CCC(C)(C)C(=O)Nc1ccc(C(C)=O)cc1,0.962 ± 0.076,1.03 ± 0.068,0.953 ± 0.045,0.909 ± 0.13,1.02 ± 0.14,1.11 ± 0.22,1 (active)
COc1ccc(C=Nc2ccc(OC(C)=O)cc2)cc1,0.738 ± 0.16,1.11 ± 0.16,1.03 ± 0.11,0.588 ± 0.029,1.34 ± 0.13,1.23 ± 0.15,1 (active)
CN(C)CCC(c1ccc(Br)cc1)c1ccccn1.O=C(O)/C=C\C(=O)O (centres undefined),1.07 ± 0.14,1.15 ± 0.27,0.939 ± 0.052,0.71 ± 0.024,1.17 ± 0.34,0.918 ± 0.086,1.01 (active)
COC(=O)c1ccc(N2C(=O)c3ccc(Oc4cccc([N+](=O)[O-])c4)cc3C2=O)cc1,0.969 ± 0.085,0.923 ± 0.079,1.06 ± 0.11,0.994 ± 0.031,1.33 ± 0.17,1.71 ± 0.19,1.02 (active)
COc1ccccc1OCC(O)CN1CCN(CC(=O)Nc2c(C)cccc2C)CC1.Cl.Cl (centres undefined),0.724 ± 0.11,0.982 ± 0.19,0.991 ± 0.064,0.908 ± 0.064,1.05 ± 0.23,0.931 ± 0.16,0.991 (active)
CN1C(CC(=O)c2ccccc2)CCCC1CC(O)c1ccccc1.Cl (centres undefined),0.601 ± 0.16,1.01 ± 0.097,0.964 ± 0.083,0.815 ± 0.041,0.996 ± 0.21,1.03 ± 0.15,0.988 (active)
CCN1CCCC1CNC(=O)c1cc(S(N)(=O)=O)ccc1OC (centres undefined),1.01 ± 0.11,1.06 ± 0.07,0.992 ± 0.052,1.02 ± 0.11,0.982 ± 0.11,0.865 ± 0.068,1 (active)
O=C(NCC1CN(c2ccc(N3CCOCC3=O)cc2)C(=O)O1)c1ccc(Cl)s1 (centres undefined),1.36 ± 0.18,1.09 ± 0.41,0.984 ± 0.063,0.898 ± 0.031,1.21 ± 0.43,1.03 ± 0.08,1 (active)
O=C(CCC1CCCC1)Nc1cccc(F)c1,0.986 ± 0.059,1.08 ± 0.12,0.959 ± 0.029,0.999 ± 0.045,1.03 ± 0.091,1.12 ± 0.25,1 (active)
CC(=O)Oc1ccc2c(C)c(Cl)c(=O)oc2c1C,1.14 ± 0.24,1.01 ± 0.08,0.96 ± 0.1,0.93 ± 0.024,1.25 ± 0.19,1.19 ± 0.16,1.01 (active)
CCOc1ccccc1O[C@H](c1ccccc1)[C@H]1CNCCO1.CS(=O)(=O)O,0.873 ± 0.095,0.979 ± 0.061,1.03 ± 0.055,0.82 ± 0.045,0.905 ± 0.15,0.897 ± 0.074,0.99 (active)
Cc1ccc(CN2CCN(N=Cc3c4ccccc4cc4ccccc34)CC2)cc1,0.75 ± 0.071,0.881 ± 0.044,1.12 ± 0.1,0.855 ± 0.048,1.37 ± 0.08,1.25 ± 0.13,0.998 (active)
COc1ccc(-c2csc(NC(=O)CCc3ccccc3)c2C(=O)O)cc1,0.697 ± 0.1,0.809 ± 0.072,1.04 ± 0.15,0.957 ± 0.046,1.51 ± 0.12,1.63 ± 0.14,1.02 (active)
O=C(CCC1CCCC1)Nc1cccc(Cl)c1,0.771 ± 0.061,0.906 ± 0.1,1.15 ± 0.1,0.943 ± 0.046,1.63 ± 0.11,1.87 ± 0.16,1 (active)
Cc1cn([C@@H]2C[C@@H](O)[C@H](CO)O2)c(=O)[nH]c1=O,1.12 ± 0.086,0.998 ± 0.054,1.01 ± 0.065,1.09 ± 0.18,0.886 ± 0.04,0.82 ± 0.15,1.01 (active)
CCc1nc2ccc(C(=O)NC3CCC(n4cccn4)CC3)cc2s1 (centres undefined),1.02 ± 0.098,1.04 ± 0.082,1.03 ± 0.054,0.959 ± 0.047,0.964 ± 0.045,0.925 ± 0.14,1 (active)
O=C(O)c1ccc(NC(=O)c2cccc(F)c2)cc1,1.09 ± 0.091,1.01 ± 0.1,0.962 ± 0.061,0.963 ± 0.035,1.08 ± 0.056,0.994 ± 0.18,0.998 (active)
CCOC(=O)[C@H](CCc1ccccc1)N[C@H]1CCc2ccccc2N(CC(=O)O)C1=O.Cl,1.07 ± 0.083,0.961 ± 0.17,0.987 ± 0.021,0.947 ± 0.054,0.935 ± 0.076,0.967 ± 0.14,0.999 (active)
CCC(CNC(=O)Cc1c(F)cccc1Cl)(OC)c1ccccc1 (centres undefined),0.854 ± 0.06,0.911 ± 0.091,1.06 ± 0.062,0.955 ± 0.074,1.09 ± 0.2,1.17 ± 0.37,0.825 (active)
COS(=O)(=O)[O-].C[N+]1(C)CCC(=C(c2ccccc2)c2ccccc2)CC1,1.35 ± 0.061,1.09 ± 0.093,1.76 ± 0.32,0.849 ± 0.047,0.979 ± 0.15,0.823 ± 0.18,0.958 (active)
CC(C(=O)O)c1ccc2c(c1)Cc1cccnc1O2 (centres undefined),1.29 ± 0.17,1.41 ± 0.38,1.1 ± 0.1,0.966 ± 0.03,1.55 ± 0.28,1.15 ± 0.14,0.985 (active)
COC(=O)c1cccc(-c2ccc(C=NN3C(=O)C4C5C=CC(CC5)C4C3=O)o2)c1 (centres undefined),1.04 ± 0.1,1.14 ± 0.082,0.815 ± 0.055,0.867 ± 0.025,1.55 ± 0.22,1.36 ± 0.14,1 (active)
Cc1ccc(C(=O)N(CCCN)[C@@H](c2nc3cc(Cl)ccc3c(=O)n2Cc2ccccc2)C(C)C)cc1,0.186 ± 0.034,0.318 ± 0.13,0.59 ± 0.089,0.209 ± 0.057,0.52 ± 0.23,0.241 ± 0.09,0.0279 (inactive)
Cc1cc(OCC(=O)NNC(=O)COc2ccc(Br)cc2Br)cc(C)c1Cl,0.961 ± 0.098,0.857 ± 0.13,0.985 ± 0.036,0.895 ± 0.15,0.987 ± 0.051,0.98 ± 0.086,0.945 (active)
O=C1CSC(=S)N1N=Cc1ccc(O)c([N+](=O)[O-])c1,0.956 ± 0.091,1.1 ± 0.11,0.97 ± 0.084,1.04 ± 0.027,1.75 ± 0.36,1.1 ± 0.17,0.994 (active)
O=c1[nH]c2ccccc2n1CCN1CCN(c2cccc(C(F)(F)F)c2)CC1,0.278 ± 0.037,0.403 ± 0.097,0.448 ± 0.028,0.953 ± 0.034,1.24 ± 0.34,1.51 ± 0.2,0.915 (active)
